Drawing on PubChem BioAssay AID1159580 (chemical genetic matrix, 2015), this text covers normalized growth for one compound.

This experiment can be described thus: chemical genetic growth profiling, strain panel (AID 1159580).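 Note: tested at 20 µM; growth read once vehicle control cultures reached saturation at 30 °C; 1 = growth at the plate median or of vehicle wells; lower values mean less growth of the strain.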 To be noted: S. cerevisiae deletion strains, growth OD, locus YOL012C, strain htz1.

The campaign covered roughly 5,500 compounds. About 2,000 (36%) were called active. About 18% were inconclusive and are not listed. The list shows a part of the results. Unmarked numbers belong to inactive results. Cut-off read from the data, not from the text of the source: active = normalized growth mostly below about 0.91 (no sharp cut-off); inconclusive = no clear call, values can overlap the other calls; inactive = mostly above about 0.92. Where a SMILES comes first, the peptide text is derived from it. [ ]: non-standard residue; d: D form. Orn = NCCC[CH](N)C(=O)O

As to `CC(C)CC1NC(=O)C(CCCN)NC(=O)C(C(C)C)NC(=O)C(Cc2ccc(O)cc2)NC(=O)C(CCC(=O)O)NC(=O)C(CC(=O)O)NC(=O)C(Cc2ccccc2)NC(=O)C(Cc2ccccc2)NC(=O)C2CCCN2C(=O)C(Cc2ccccc2)NC1=O` (stereo unspecified) (cyclo(DEYV[Orn]LFPFF); configuration not given here), the normalized growth is 0.202.
